Here are results for seven compounds from PubChem BioAssay.

Structures are written as SMILES.

The target in experiment [1] is Tumor necrosis factor receptor superfamily member 10B (Homo sapiens) (UniProt O14763). Briefly: viability loss of caspase-8 NB7 cells with TRAIL – with/without TRAIL, luminescence panel, confirmation (AID 651596). Conditions: NB7 neuroblastoma + caspase-8, TRAIL sensitization, NB7 Caspase-8, with TRAIL, mean of runs, at 10 µM, stronger effect = higher value.
Experiment in experiment [2]: as above
Conditions: NB7 neuroblastoma + caspase-8, without TRAIL, NB7 Caspase-8, without TRAIL, mean of runs, at 10 µM.

Sequence of Tumor necrosis factor receptor superfamily member 10B (Homo sapiens) (O14763 whole entry, looked up): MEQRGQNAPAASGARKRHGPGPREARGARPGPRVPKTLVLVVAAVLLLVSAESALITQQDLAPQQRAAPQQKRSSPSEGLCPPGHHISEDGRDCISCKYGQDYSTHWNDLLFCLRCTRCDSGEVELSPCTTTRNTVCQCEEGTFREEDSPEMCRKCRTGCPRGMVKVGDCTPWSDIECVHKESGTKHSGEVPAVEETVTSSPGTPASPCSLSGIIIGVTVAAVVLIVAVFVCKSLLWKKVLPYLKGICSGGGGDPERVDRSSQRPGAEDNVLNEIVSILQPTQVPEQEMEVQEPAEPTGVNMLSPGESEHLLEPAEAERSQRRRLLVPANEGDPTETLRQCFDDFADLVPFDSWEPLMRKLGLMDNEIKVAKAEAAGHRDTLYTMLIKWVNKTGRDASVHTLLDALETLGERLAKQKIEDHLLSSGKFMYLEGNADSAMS

For `COc1ccc(-c2nc3ccccc3c(=O)[nH]2)cc1`, the results for the activity in experiment [1] and in experiment [2] were 73.8% and 77.5%, respectively.

Consider `COC(=O)c1nc(NC(=S)NC(=O)c2cccs2)sc1C`, for which the activity in experiment [1] is 53.8%; in experiment [2], 37.9%.

Turning to `C=CCn1c(C)cc(C(=O)COC(=O)c2n[nH]c(=O)c3ccccc23)c1C`, the activity turned out to be 74.4% in experiment [1] and 57.4% in experiment [2].

Consider `O=C(CCl)N(CCCNC(=O)C(F)(F)F)c1ccc([N+](=O)[O-])cc1`, for which the activity was found to be 98.5% in experiment [1] and 98.3% in experiment [2].

With `COc1ccc(-c2ccc3c(c2)S(=O)(=O)c2cccc(C(=O)NCCOc4ccccc4Cl)c2C3=O)cc1OC`, the activity in experiment [1] turned out to be 91.2%; in experiment [2], 77.8%.

On to `C=C1C(=O)OC2C=C(CO)C3OC3C3OC3(C)CC(OC(=O)/C(=C/C)COC(C)=O)C12` (centres undefined), for which the activity in experiment [1] is 70.1%; in experiment [2], 81%.

With `Cn1cnc([N+](=O)[O-])c1Sc1nc(N)nc2c1ncn2C1OC(CO)C(O)C1O` (centres undefined), the activity amounted to 66.8% in experiment [1] and 75.4% in experiment [2].
